Experimental data taken from PubChem BioAssay.
Records with an inconclusive call do not appear. Active and inactive are the calls of the source.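 The calls were made as follows, unless noted: active = normalized viability below 100% at a tested concentration; inactive = the rest.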

How the values were obtained:
[1] = viability loss in pontine glioma line – cell-based, SU-DIPG-XXV, MIPE5.0, CellTiter-Glo, qHTS, dose response (AID 1347065; cut-off not given, nearly all actives have AC50 up to about 26 µM;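 also: cells exposed to compound for 48 hours before ATP readout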); conditions: CellTiter-Glo ATP luminescence
[2] = JHH-DIPG-1 glioma cell viability, MIPE5.0 library, CellTiter-Glo luminescence, qHTS (AID 1347067; cut-off not given, nearly all actives have AC50 up to about 26 µM;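 also: cells exposed to compound for 48 hours before readout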); conditions: JHH-DIPG-1 glioma viability, CellTiter-Glo ATP luminescence
[3] = growth inhibition of DIPG cells – cell-based, MIPE5.0 library, qHTS (AID 1347068; cut-off not given, nearly all actives have IC50 up to about 30 µM;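 as to IC50: cells exposed to compound for 48 hours before viability readout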); conditions: SU-DIPG-XXV viability
[4] = viability loss with induced miR-34 in A549 – imaging, A549 dox-inducible miR-34, nuclei and caspase counts, primary screen (AID 1347080;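 active = compounds whose cell count with miR-34 switched on is under 0.7 times the count with it off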); conditions: A549 miR-34 inducible, Hoechst nuclei count, 48 h
[5] = compounds altering HSF1 focus formation in cells – imaging, Selleck Cancer Library (AID 1347162; in the data active = plate-normalised HSF1 focus index below about 0.46); conditions: human cells, HSF1 nuclear foci imaging, at 10 µM; SSMD: measured here: HSF1 foci SSMD mean; cell count: measured here: cell number; plate-normalised HSF1 focus index: stronger effect = lower value
[6] = MELAS cybrid and Rieske KO viability enhancers – cell-based, MELAS cybrids, Rieske KO mouse fibroblasts, CellTiter-Glo, primary screen (AID 1508586;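 active = mean z-score across replicates of 1.96 or higher in either the MELAS or the Rieske mutant cell line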;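 also: z relative to plate mean and SD of compound and empty wells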); conditions: low glucose
[7] = drug combination growth inhibition, ovarian cancer – cell-based, oncology-focused library, rucaparib conditional, profiling panel (AID 1508598); conditions: patient-derived ovarian cancer cells, CellTiter-Glo viability, 144 h, stronger effect = lower value

With `Cc1nn(Cc2ccccc2Cl)c(C)c1CN(C)CC(O)COc1ccc(Cl)cc1` (stereo not given) the AC50 [1] was 20.9 µM (active) and the AC50 [2] was 23.5 µM (active).

In the case of `C[C@@H]1C[C@H](N)C[C@H](c2ccncc2NC(=O)c2ccc(F)c(-c3c(F)cccc3F)n2)C1`, the AC50 [1] is reported as 9.34 µM (active).

With `Cc1cccc(-c2[nH]c(CNc3ccccc3F)nc2-c2ccc3ncnn3c2)n1` the outcome [1] was “inactive” and the outcome [3] was “inactive”.

In the case of `CN1CCN(CCCNc2ncc(Cl)c(-c3cc4c(C(=O)NC5CC5)cccc4s3)n2)CC1`, the AC50 [1] is reported as 23.5 µM (active) and the outcome [3] is reported as “inactive”.

With `CC(C)(O)CNc1nc(Nc2ccnc(C(F)(F)F)c2)nc(-c2cccc(C(F)(F)F)n2)n1` the AC50 [1] was 14.8 µM (active) and the outcome [3] was “inactive”.

With `O=c1c(-n2ccnn2)c[nH]n1-c1cc(N2CCOCC2)ncn1` the AC50 [1] was 20.9 µM (active) and the outcome [2] was “inactive”.

For `O=C(Nc1ccc(OC(F)(F)F)cc1)c1sccc1NCc1ccnc2ccccc12`, the AC50 [1] was 16.6 µM (active), the AC50 [2] was 5.9 µM (active) and the outcome [3] was “inactive”. The fold change ([4]; stronger effect = lower value, cell number ratio, induced over uninduced) was 0.889 (inactive), the fold change ([4]; measured here: relative caspase fold change +Dox/-Dox) was 1.05 and the cell count ([4]; measured here: total cells with miR-34 induction, stronger effect = lower value) was 4270. It also gave a cell count ([4]; measured here: total cells without miR-34 induction) of 4800, an SSMD [5] of 2.93 and a cell count [5] of 7420. The plate-normalised HSF1 focus index [5] was 1.18 (inactive), the z-score ([6]; MELAS cybrid survival, CellTiter-Glo 48 h, stronger effect = higher value) was -0.433 (inactive) and the z-score ([6]; Rieske KO mouse fibroblast survival, CellTiter-Glo 72 h) was 0.766. For the same molecule, the viability ([7]; at 0.000305 µM, OCI-C5x cells, with rucaparib 10 µM, 100% = cells with rucaparib alone) was 104% (inactive), the viability ([7]; at 0.000305 µM, OCI-C5x cells, without rucaparib) was 102% (inactive) and the viability ([7]; at 0.000305 µM, OCI-P5x cells, with rucaparib 20 µM, 100% = cells with rucaparib alone) was 79.8% (active). For the same molecule, the viability ([7]; at 0.000305 µM, OCI-P5x cells, without rucaparib) was 88.5% (active), the viability ([7]; at 0.00122 µM, OCI-C5x cells, with rucaparib 10 µM, 100% = cells with rucaparib alone) was 108% (inactive) and the viability ([7]; at 0.00122 µM, OCI-C5x cells, without rucaparib) was 110% (inactive). For the same molecule, the viability ([7]; at 0.00122 µM, OCI-P5x cells, with rucaparib 20 µM, 100% = cells with rucaparib alone) was 76.7% (active), the viability ([7]; at 0.00122 µM, OCI-P5x cells, without rucaparib) was 81.1% (active) and the viability ([7]; at 0.00488 µM, OCI-C5x cells, with rucaparib 10 µM, 100% = cells with rucaparib alone) was 98.6% (active). For the same molecule, the viability ([7]; at 0.00488 µM, OCI-C5x cells, without rucaparib) was 105% (inactive), the viability ([7]; at 0.00488 µM, OCI-P5x cells, with rucaparib 20 µM, 100% = cells with rucaparib alone) was 79.8% (active) and the viability ([7]; at 0.00488 µM, OCI-P5x cells, without rucaparib) was 79.7% (active). The viability ([7]; at 0.0195 µM, OCI-C5x cells, with rucaparib 10 µM, 100% = cells with rucaparib alone) was 108% (inactive), the viability ([7]; at 0.0195 µM, OCI-C5x cells, without rucaparib) was 113% (inactive) and the viability ([7]; at 0.0195 µM, OCI-P5x cells, with rucaparib 20 µM, 100% = cells with rucaparib alone) was 81% (active). The viability ([7]; at 0.0195 µM, OCI-P5x cells, without rucaparib) was 79% (active), the viability ([7]; at 0.0781 µM, OCI-C5x cells, with rucaparib 10 µM, 100% = cells with rucaparib alone) was 108% (inactive) and the viability ([7]; at 0.0781 µM, OCI-C5x cells, without rucaparib) was 113% (inactive). For the same molecule, the viability ([7]; at 0.0781 µM, OCI-P5x cells, with rucaparib 20 µM, 100% = cells with rucaparib alone) was 111% (inactive), the viability ([7]; at 0.0781 µM, OCI-P5x cells, without rucaparib) was 108% (inactive) and the viability ([7]; at 0.313 µM, OCI-C5x cells, with rucaparib 10 µM, 100% = cells with rucaparib alone) was 98.2% (active). For the same molecule, the viability ([7]; at 0.313 µM, OCI-C5x cells, without rucaparib) was 110% (inactive), the viability ([7]; at 0.313 µM, OCI-P5x cells, with rucaparib 20 µM, 100% = cells with rucaparib alone) was 107% (inactive) and the viability ([7]; at 0.313 µM, OCI-P5x cells, without rucaparib) was 110% (inactive). For the same molecule, the viability ([7]; at 1.25 µM, OCI-C5x cells, with rucaparib 10 µM, 100% = cells with rucaparib alone) was 94.5% (active), the viability ([7]; at 1.25 µM, OCI-C5x cells, without rucaparib) was 107% (inactive) and the viability ([7]; at 1.25 µM, OCI-P5x cells, with rucaparib 20 µM, 100% = cells with rucaparib alone) was 103% (inactive). For the same molecule, the viability ([7]; at 1.25 µM, OCI-P5x cells, without rucaparib) was 112% (inactive), the viability ([7]; at 5 µM, OCI-C5x cells, with rucaparib 10 µM, 100% = cells with rucaparib alone) was 89.4% (active) and the viability ([7]; at 5 µM, OCI-C5x cells, without rucaparib) was 117% (inactive). For the same molecule, the viability ([7]; at 5 µM, OCI-P5x cells, with rucaparib 20 µM, 100% = cells with rucaparib alone) was 77.3% (active) and the viability ([7]; at 5 µM, OCI-P5x cells, without rucaparib) was 54.8% (active).

For `CN1CCN(C(=O)c2ccc3cc(CCNc4ncnc5ccc(C#N)cc45)ccc3c2)CC1`, the AC50 [1] was 23.5 µM (active) and the AC50 [2] was 20.9 µM (active).

With `O=C1Nc2nc(-c3c(O)cccc3OCC3CC3)cc([C@@H]3CCCNC3)c2CO1` the AC50 [1] was 18.6 µM (active), the AC50 [2] was 26.3 µM (active) and the IC50 [3] was 13.2 µM (active).

With `CCc1cc2c(cc1N1CCC(N3CCOCC3)CC1)C(C)(C)c1[nH]c3cc(C#N)ccc3c1C2=O` the AC50 [1] was 2.04 µM (active) and the outcome [3] was “inactive”.

With `Cc1nc(C)c(CN2CCN(C(c3ccc(F)cc3)c3ccc(F)cc3)CC2)nc1C` the AC50 [1] was 23.5 µM (active), the outcome [2] was “inactive” and the outcome [3] was “inactive”.
